Laboratory results published in PubChem BioAssay (NCI).
The panel holds about 79,000 compounds, 15% with a hit somewhere; the sample as a whole holds those more often. Rule as the data show it: active = growth inhibition above about 70%; inactive = the rest.

How the values were obtained:
[1] = NCI Yeast Anticancer Drug Screen. Data for the rad50 strain (AID 155);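 also: 0% = growth of vehicle-only cultures of the same strain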; conditions: S. cerevisiae rad50 strain growth inhibition; at 50.0 µM; active compounds read high
How it was run: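 DNA repair mutant yeast, compound exposure, growth read-out; inhibition is taken relative to vehicle.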

[2] = NCI Yeast Anticancer Drug Screen. Data for the mec2-1 strain (AID 157); conditions: S. cerevisiae mec2-1 strain, at 50.0 µM, active compounds read high
How it was run: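 Vehicle-treated cultures served as reference for growth inhibition of compound-exposed mec2-1 yeast.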

[3] = NCI Yeast Anticancer Drug Screen. Data for the sgs1 mgt1 strain (AID 161);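 also: 0% = growth of cultures given vehicle only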; conditions: S. cerevisiae sgs1 mgt1 strain, at 50.0 µM, active compounds read high
How it was run: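 Read-out: growth inhibition vs vehicle controls. Cells: mutant yeast strain deficient in DNA damage repair.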

[4] = NCI Yeast Anticancer Drug Screen. Data for the cln2 rad14 strain (AID 165);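 also: 0% = growth equal to vehicle treated cultures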; conditions: S. cerevisiae cln2 rad14 strain, at 50.0 µM, active compounds read high
How it was run: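 Each compound was tested on cln2 rad14 yeast. Inhibition of growth was calculated against vehicle-exposed controls.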

[5] = NCI Yeast Anticancer Drug Screen. Data for the bub3 strain (AID 167); conditions: S. cerevisiae bub3 mutant strain, at 50.0 µM, active compounds read high
How it was run: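 In this screen, a yeast mutant lacking normal mitotic checkpoint function is challenged with compound. Relative growth versus vehicle gives the inhibition value.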

[6] = NCI Yeast Anticancer Drug Screen. Data for the mlh1 rad18 strain (AID 175); conditions: S. cerevisiae mlh1 rad18 strain growth inhibition; at 50.0 µM; active compounds read high
How it was run: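 Vehicle-treated cultures served as the reference for growth inhibition in a yeast strain carrying DNA damage repair alterations exposed to each compound.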

Measured: growth inhibition

O=c1ccc(=O)n(-c2ccc(Cl)cc2)[nH]1
inactive: [1] -8.1% | [2] -21.8% | [3] -12.7% | [4] 23.4% | [5] -6% | [6] -9.9%

CC(=O)C(Cc1ccccc1)(Cc1ccccc1)C(C)=O
inactive: [1] 3.3% | [2] -0.95% | [3] -8.3% | [4] 7.45% | [5] 1.35% | [6] 2%

CC(C)c1cccc(C(C)C)c1N1C(=O)C(=O)C(c2nc3ccccc3s2)C(=O)C1=O
inactive: [1] -11.7% | [2] -17.1% | [3] -7.65% | [4] -10% | [5] 1.55% | [6] -12.2%

OCC(F)(F)C(F)(F)C(F)(F)C(F)(F)C(F)(F)C(F)(F)C(F)(F)C(F)F
inactive: [1] 23.9% | [2] -11.2% | [3] -30.8% | [4] -11.5% | [5] 5.15% | [6] 8.6%

O=C(Oc1ccco1)c1ccc([N+](=O)[O-])cc1
inactive: [1] 2.55% | [2] 0.6% | [3] -4.7% | [4] -17.2% | [5] 0.1% | [6] -9.8%

CNc1nnnn1-c1ccccc1C
inactive: [1] -10.8% | [2] -3.55% | [3] -10.8% | [4] -86.5% | [5] -4.05% | [6] -8.05%

CCOC(=O)c1ccc(NC(=O)SCCC(=O)O)cc1
inactive: [1] 20.9% | [2] -19.9% | [3] -7.1% | [4] 15.8% | [5] -10.2% | [6] 13.8%

CC(=O)C1=C(O)C(Cc2ccccc2)NC1=O (stereo not given)
inactive: [1] 11.9% | [2] -0.2% | [3] 1.95% | [4] -37.1% | [5] -18.4% | [6] 10.7%

COC1=CC(=O)C(C(C)=O)=C(C2(C)C(=O)CCCC2=O)C1=O
inactive: [1] -12.3% | [2] 0.5% | [3] -0.6% | [4] 6.25% | [5] 5.15% | [6] 7.25%

C[N+](C)(C)CCC(=O)CC[N+](C)(C)C
inactive: [1] 16.2% | [2] -2.2% | [3] 0.5% | [4] -24.4% | [5] 32.6% | [6] 40.9%

CCC(/C=N\O)CC
inactive: [1] -12.8% | [2] 2.6% | [3] 11.4% | [4] -4.05% | [5] -3.05% | [6] 17.1%

N#CC(/C(=N/NC(N)=S)C(=O)Nc1cccc(Cl)c1)c1ccccc1 (stereo not given)
inactive: [1] -23.9% | [2] 13.8% | [3] 10.4% | [4] 18.3% | [5] 12.9% | [6] 31.2%

Cc1ccc(S(=O)(=O)C(=S)SCc2ccccc2)cc1
inactive: [1] 38.5% | [2] 37.8% | [3] 59% | [4] 19.6% | [5] 35.4% | [6] 33%

OCCN(Cc1ccccc1)Cc1ncccc1O
inactive: [1] 9.35% | [2] -27.1% | [3] -11.4% | [4] 8.85% | [5] -3.9% | [6] 5.7%

NC(=O)CCP(=O)(CCC(N)=O)CCC(N)=O
inactive: [1] 3.8% | [2] -2.3% | [3] 1.2% | [4] 0.8% | [5] -2.95% | [6] 2.4%

COc1ccc(N=C(N)N2CCCc3ccccc32)cc1
inactive: [1] -5.25% | [2] 17.9% | [3] 0.55% | [4] -84.9% | [5] 1.4% | [6] 0.4%

Cc1ccc2nc(N=C(N)N)[nH]c2c1
inactive: [1] -16.5% | [2] -33.1% | [3] 2.75% | [4] 1.1% | [5] -14.3% | [6] -12.6%

CCCCCCCCCCCCCCCC(=O)OCC(COP(=O)(O)OC1CCC2(C)C(=CCC3C2CCC2(C)C(C(C)CCCC(C)C)CCC32)C1)OC(=O)CCCCCCCCCCCCCCC (stereo not given)
inactive: [1] 1.9% | [2] 4.05% | [3] 22.2% | [4] -5.5% | [5] -3.1% | [6] -4.8%

COc1ccc(C(=O)C(C(=O)C(=O)Nc2ccc(Cl)c(Cl)c2)c2ccc(OC)cc2)cc1 (stereo not given)
inactive: [1] -0.6% | [2] 11.2% | [3] -34.4% | [4] 38.1% | [5] 8.95% | [6] -17.3%

Cc1cc(C)c(N)c(C)n1
inactive: [1] -14.8% | [2] -9.6% | [3] -22.1% | [4] -1.25% | [5] 1.1% | [6] 11.9%
